# Inconclusive results are not listed. Where a call stands in place of a potency, no number is given. The source made the active and inactive calls. The call rests on the fitted dose curve; in most records, active means well fitted curve in the direction sought with a large enough effect; inconclusive means small, poorly fitted or top-dose-only effect, or another doubt; inactive means no such curve, though single readings can be large; an effect the other way counts as inactive or inconclusive.
# Key:
# [1] = tested on: Zika virus NS2B-NS3 protease; assay: Primary screen GU AMC qHTS for Zika virus inhibitors (AID 1347154); further: nearly all actives have a fitted effect of over 70% in size
# Outline: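 Fluorogenic AMC-substrate cleavage by noncovalent NS2B-NS3 protease complex (25 nM, pH 8.0 Tris buffer with Tween 20) followed for 15 minutes at room temperature (~20% conversion). Percent inhibition from ex340/em450 signal change, fitted by 4-parameter Hill equation.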
# [2] = qHTS to identify inhibitors of the type 1 interferon - major histocompatibility complex class I in skeletal muscle: primary screen against the NCATS Mechanism Interrogation Plate v5.0 (MIPE) Libary (AID 1347411); further: nearly all actives have a fitted effect of over 65% in size; further: potency means the concentration at half of the fitted maximal effect
# Outline: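 Seed engineered human myoblasts (HLA-B HiBit) in medium without dexamethasone containing 4 ng/ml IFN-beta; after 1 hr add compound titrations (top 46 uM final). Incubate 24 hrs at 37 C, lyse 10 min with HiBiT reagent, read luminescence.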
# [3] = tested on: Zika virus NS2B-NS3 protease (linked construct); assay: Primary screen NINDS Rhodamine qHTS for Zika virus inhibitors (AID 1347160); further: nearly all actives have a fitted effect of over 55% in size; further: potency means the concentration at half of the fitted maximal effect
# Outline: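 Enzyme (25 nM, linked NS2B-NS3) was preincubated 15 min with compound in 10 mM Tris-HCl pH 8.0, 0.01% Tween 20. Rhodamine110 substrate (1.5 microM) was then added and fluorescence read at start and after 15 min.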
# [4] = tested on: Zika virus NS2B-NS3 protease (unlinked complex); assay: Primary screen GU Rhodamine qHTS for Zika virus inhibitors: Unlinked NS2B-NS3 protease assay (AID 1347159); further: nearly all actives have a fitted effect of over 60% in size
# Outline: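 Enzyme 25 nM in Tris-HCl pH 8.0 + 0.01% Tween 20; compounds up to 114 microM, 15 min RT dark; + Rhod110 substrate 1.5 microM; read t0 and 15 min; delta fluorescence → % inhibition → 4-parameter Hill fit.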
# [5] = tested on: Zika virus NS2B-NS3 protease (linked construct); assay: 384 well plate NINDS Rhodamine confirmatory qHTS for Zika virus inhibitors (AID 1347164); further: potency means the concentration at half of the fitted maximal effect; nearly all actives have a fitted effect of over 65% in size
# Outline: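 Cleavage of Ac-LKRR-Rhodamine 110 (10 microM final) by linked protease (final 5, 30 or 60 nM) was followed as fluorescence at 485/538 nm after 25 min, room temperature, dark. Compounds preincubated ~15 min.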
# [6] = biological target: Protein phosphatase 1D (Homo sapiens) (UniProt O15297); assay: RapidFire Mass Spectrometry qHTS Assay for Modulators of WT P53-Induced Phosphatase 1 (WIP1) (AID 1347424);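 further: amount of dephosphorylated VEPPL-S-QETFS peptide product formed by WIP1; series mostly up to about 63 µM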
# Sequence of Protein phosphatase 1D (Homo sapiens) (O15297 whole entry, looked up): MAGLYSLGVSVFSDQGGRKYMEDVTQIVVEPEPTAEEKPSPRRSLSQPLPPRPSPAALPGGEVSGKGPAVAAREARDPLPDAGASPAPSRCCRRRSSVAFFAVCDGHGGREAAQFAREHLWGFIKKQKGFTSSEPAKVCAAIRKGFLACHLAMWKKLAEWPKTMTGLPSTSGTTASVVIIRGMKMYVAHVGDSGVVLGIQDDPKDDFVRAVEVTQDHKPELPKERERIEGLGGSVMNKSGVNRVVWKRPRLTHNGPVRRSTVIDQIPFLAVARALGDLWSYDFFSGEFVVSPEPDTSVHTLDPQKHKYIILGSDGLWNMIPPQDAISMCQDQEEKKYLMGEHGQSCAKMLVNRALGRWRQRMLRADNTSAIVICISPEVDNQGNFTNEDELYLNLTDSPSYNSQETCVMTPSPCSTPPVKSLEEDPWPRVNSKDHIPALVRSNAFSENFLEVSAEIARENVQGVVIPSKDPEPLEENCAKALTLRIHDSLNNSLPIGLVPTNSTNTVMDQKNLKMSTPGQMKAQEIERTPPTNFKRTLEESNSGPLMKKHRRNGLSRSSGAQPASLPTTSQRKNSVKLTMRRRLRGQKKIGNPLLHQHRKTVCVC
# Outline: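 RapidFire mass spectrometry measured dephosphorylated peptide after 5 min room-temperature reaction of 2 uM VEPPL-pS-QETFS with 10 nM WIP1 (50 mM Tris-HCl pH 7.5, 30 mM MgCl2, 0.1 mM EGTA, BSA), following 1 hr compound preincubation; 1 uM isotope-labelled product standard.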
# [7] = biological target: Protein phosphatase 1D (Homo sapiens) (UniProt O15297); assay: Rhodamine-PBP qHTS Assay for Modulators of WT P53-Induced Phosphatase 1 (WIP1) (AID 1347425)
# Outline: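 5 nM WIP1 + 10 uM Rh-PBP, 50 mM Tris pH 7.5, 30 mM MgCl2, 1 mM TCEP, 0.1 mM EGTA, BSA; cpds pinned, 1 hr RT; + 10 uM phosphopeptide; fluorescence 1-min reads x 11 min; delta = f1 - f0.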
# [8] = qHTS to identify inhibitors of the type 1 interferon - major histocompatibility complex class I in skeletal muscle: primary screen against the NCATS Pharmaceutical Collection (AID 1347407);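 further: luminescence of HiBiT knocked into endogenous HLA-B as interferon-induced MHC class I level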
# Outline: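 A qHTS format is used: 8-point, 1:5 compound series with 46 uM top final concentration, applied alongside 4 ng/ml IFN-beta to HLA-B*08:01-HiBiT knock-in myoblasts. Luminescence is measured after 24 h treatment.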
# [9] = Confirmatory screen NINDS Rhodamine qHTS for Zika virus inhibitors (AID 1347161); further: potency means the concentration at half of the fitted maximal effect; nearly all actives have a fitted effect of over 60% in size
# Outline: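 Percent inhibition, normalized to uninhibited and enzyme-free controls, is fitted to a 4-parameter Hill equation. Fluorescence change comes from a 15-min cleavage of 1.5 microM bis-peptide Rhodamine110 substrate by 25 nM linked NS2B-NS3 at room temperature.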
smiles,measurement,setting,value
C[C@]12CC[C@@H]3c4ccc(O)cc4CC[C@H]3[C@H]1[C@@H](O)[C@@H](O)[C@H]2O,Potency,[1],inactive
same,Potency,[2],inactive
COc1ccc(Cn2ccc3ccc(C(=O)NO)cc32)cc1,Potency,[3],inactive
same,Potency,[2],inactive
CC(C)(F)C[C@H](N[C@@H](c1ccc(-c2ccc(S(C)(=O)=O)cc2)cc1)C(F)(F)F)C(=O)NC1(C#N)CC1,Potency,[2],inactive
Nc1[nH]nc2nnc(-c3c(-c4ccccc4)nn4ccccc34)cc12,Potency,[4],inactive
same,Potency,[3],inactive
same,Potency,[2],inactive
c1ccc(CNc2nc(N3CCOc4ccccc43)nc3c2CCCC3)cc1,Potency,[3],inactive
same,Potency,[2],inactive
CC(C)(OCc1nn(Cc2ccccc2)c2ccccc12)C(=O)O,Potency,[3],inactive
CC(=O)NCCC(=O)N[C@@H](CCC(N)=O)C(=O)N[C@@H](CO)C(=O)N[C@@H](CCC(N)=O)C(=O)N[C@@H](CCC(N)=O)C(=O)N[C@H](C(=O)N[C@@H](Cc1ccccc1)C(=O)N[C@]1(C)CCCCCCC=CCCC[C@@](C)(C(=O)N[C@@H](CCC(N)=O)C(=O)N[C@@H](CC(N)=O)C(N)=O)NC(=O)[C@H](CC(C)C)NC(=O)[C@H](CC(C)C)NC(=O)[C@@H](CCCNC(=N)N)NC(=O)[C@H](Cc2c[nH]c3ccccc23)NC(=O)[C@H](CC(C)C)NC(=O)[C@H](CC(N)=O)NC1=O)[C@H](C)O,Potency,[2],inactive
COc1cc(F)c(C(C)C)cc1-c1ccc(C(F)(F)F)cc1CN1C(=O)O[C@H](c2cc(C(F)(F)F)cc(C(F)(F)F)c2)[C@@H]1C,Potency,[2],inactive
CN1C(=O)C[C@H](C(=O)N[C@@H](Cc2cnc[nH]2)C(=O)N2CCC[C@@H]2C(N)=O)NC1=O,Potency,[2],inactive
C[C@H](c1ccc(F)cc1CCCC(=O)O)N(c1cc(F)ccc1F)S(=O)(=O)c1ccc(Cl)cc1,Potency,[3],14.1 µM (active)
same,Potency,[2],inactive
CN[C@@H]1CN(c2ccc3c(=O)c(C(=O)O)cn(-c4nccs4)c3n2)C[C@@H]1OC,Potency,[2],5.09 µM (active)
CN(C)CC[C@H](CSc1ccccc1)Nc1ccc(S(=O)(=O)NC(=O)c2ccc(N3CCN(Cc4ccccc4-c4ccc(Cl)cc4)CC3)cc2)cc1[N+](=O)[O-],Potency,[5],0.708 µM (active)
O[C@@H](COc1cccc2ncccc12)CN1CCN(C2c3ccccc3[C@@H]3[C@H](c4ccccc42)C3(F)F)CC1 (stereo partly drawn),Potency,[4],inactive
same,Potency,[3],inactive
same,Potency,[6],inactive
same,outcome,[7],inactive
CCCCc1ccc(NS(=O)(=O)c2ccc(C)c(C(=O)N3CCN(c4cccc(C)c4C)CC3)c2)cc1,Potency,[2],inactive
O=C1NC(=O)C(c2cnc3ccccn23)=C1c1cn2c3c(cccc13)CN(C(=O)N1CCOCC1)CC2,Potency,[3],inactive
COc1ccc(-c2nc3ccc(C4=NNC(=O)CC4C)cc3[nH]2)cc1 (stereo not drawn),Potency,[4],inactive
same,Potency,[3],inactive
same,outcome,[8],inactive
same,Potency,[2],inactive
same,Potency,[6],inactive
same,outcome,[7],inactive
COc1ccc(-c2cc3nccn3c(Nc3ncccc3C(N)=O)n2)cc1OC,Potency,[3],inactive
O=C(NCCCCN1CCOCC1)c1cc2ccccc2o1,Potency,[2],inactive
N#CC(c1ccnc(NCCc2cccnc2)n1)c1nc2ccccc2s1 (stereo not drawn),Potency,[2],14.7 µM (active)
CNC(=O)c1cc(Oc2ccc(NC(=O)Nc3ccc(Cl)c(C(F)(F)F)c3)c(F)c2)ccn1,Potency,[3],inactive
same,Potency,[2],23.4 µM (active)
Cc1ccccc1C(C(=O)NC1CCCCC1)N(C(=O)CNc1ccc(C#N)cc1)c1cccc(F)c1 (stereo not drawn),Potency,[4],inactive
same,Potency,[3],inactive
same,Potency,[2],inactive
CCCCCCCCCCCCCCCC(=O)O[C@H]1[C@@H](O)[C@@H](O)[C@@H]([C@H](NC(=O)[C@@H]2C[C@@H](CCC)CN2C)[C@H](C)Cl)O[C@@H]1SC,Potency,[2],inactive
CO[C@@H]1C(N(C)C(=O)c2ccccc2)C[C@H]2O[C@]1(C)n1c3ccccc3c3c4c(c5c6ccccc6n2c5c31)C(=O)NC4=O (stereo partly drawn),Potency,[2],inactive
COc1nccc(-c2c(-c3ccc(F)cc3)ncn2C2CCNCC2)n1,Potency,[4],inactive
same,Potency,[3],inactive
same,Potency,[2],inactive
CC(C)Oc1cc(Nc2nc(N[C@@H](C)c3ccc(F)cn3)ncc2Cl)[nH]n1,Potency,[2],1.65 µM (active)
Cc1cc(-c2ncc(CC(=O)Nc3ccc(-c4cnccn4)cn3)cc2C)ccn1,Potency,[4],inactive
same,Potency,[3],inactive
same,Potency,[2],inactive
C=CC(=O)Nc1cccc(Sc2nc(Nc3ccc(N4CCN(C)CC4)cc3)ncc2Cl)c1,Potency,[4],inactive
same,Potency,[3],inactive
same,Potency,[2],13.1 µM (active)
C=C1c2cccc(O)c2C(O)=C2C(=O)[C@@]3(O)C(O)=C(C(N)=O)C(=O)[C@@H](N(C)C)[C@@H]3[C@@H](O)[C@H]12,Potency,[9],15.6 µM (active)
NC(=O)c1noc([C@H](CCCC2CCCCC2)CC(=O)NO)n1,Potency,[3],inactive
same,Potency,[2],inactive

# Source: PubChem BioAssay (NCATS)
